This note sets out measurements from PubChem BioAssay AID2535 (National Center for Advancing Translational Sciences (NCATS), 2010).

The source made the active and inactive calls. The call rests on the fitted dose curve; in most records, active means well fitted curve in the direction sought with a large enough effect; inconclusive means small, poorly fitted or top-dose-only effect, or effect the other way, or another doubt; inactive means no such curve, though single readings can be large or run the other way.

Chain of Pyruvate kinase PKLR (Homo sapiens) (P30613 whole entry, looked up): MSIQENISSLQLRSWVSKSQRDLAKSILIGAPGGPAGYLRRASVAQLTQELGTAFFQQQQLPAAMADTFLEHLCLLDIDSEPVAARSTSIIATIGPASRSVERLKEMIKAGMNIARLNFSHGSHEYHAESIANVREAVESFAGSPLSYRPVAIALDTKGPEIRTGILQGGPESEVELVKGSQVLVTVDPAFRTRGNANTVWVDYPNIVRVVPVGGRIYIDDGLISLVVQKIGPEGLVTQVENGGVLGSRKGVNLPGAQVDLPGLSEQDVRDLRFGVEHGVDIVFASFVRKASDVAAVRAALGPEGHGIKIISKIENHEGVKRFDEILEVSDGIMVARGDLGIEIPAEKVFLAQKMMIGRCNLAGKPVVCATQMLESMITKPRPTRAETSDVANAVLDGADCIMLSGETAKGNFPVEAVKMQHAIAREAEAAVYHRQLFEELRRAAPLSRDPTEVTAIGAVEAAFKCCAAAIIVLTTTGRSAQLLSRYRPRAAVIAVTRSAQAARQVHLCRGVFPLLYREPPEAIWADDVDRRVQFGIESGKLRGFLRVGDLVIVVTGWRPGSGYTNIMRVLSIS

The test addresses Pyruvate kinase PKLR (Homo sapiens) (UniProt P30613). The test is described as follows: Secondary Concentration-Response Assay for Activators of Human Liver Pyruvate Kinase: for Probe SAR.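 Further: 0% = uninhibited enzyme wells on each plate.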 Conditions: purified hPK-L, ATP production, Kinase-Glo luminescence; series mostly up to 58.3 µM; activity change, positive = activation: at the top concentration. Put shortly: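 Luciferase-coupled luminescence (Kinase-Glo) reports ATP made by 0.1 nM hPK-L from 0.5 mM PEP (at Km) and 0.1 mM ADP (about 10-fold below Km); pH 7.2 imidazole buffer, 1 h room temperature, in concentration-response format.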
`O=C1CCc2cc(S(=O)(=O)Nc3cccc(Cl)c3)ccc2N1`: the “activity change, positive = activation” value was 3.94% (inactive).

With `O=C1NS(=O)(=O)c2ccccc21`, the “activity change, positive = activation” value is 2.82% (inactive).

For `O=C1c2ccccc2C(=O)N1Cc1ccccn1`, the “activity change, positive = activation” value was 2.21% (inactive).

As for `Cc1ccc(NS(=O)(=O)c2cc3c(cc2F)NC(=O)CC3)cc1C`, the “activity change, positive = activation” value was 8.84% (inactive).

As to `CC(C)Nc1cccc(S(=O)(=O)N2CCCN(S(=O)(=O)c3ccc4c(c3)OCCO4)CC2)c1`, the “activity change, positive = activation” value is 8.24% (inactive).

For `COc1ccc(OC2=NS(=O)(=O)c3ccccc32)cc1`, the “activity change, positive = activation” value is -3.39% (inactive).

As for `Cc1ccc2nc(-c3ccc(C)o3)c(Nc3ccccc3)n2c1`, the “activity change, positive = activation” value is 1.62% (inactive).

Consider `Cc1ccccc1Nc1c(-c2ccccc2)nc2cccc(C)n12`, for which the “activity change, positive = activation” value was 0.826% (inactive).

For `COc1cccc(N2C(=O)c3ccccc3C2=O)n1`, the “activity change, positive = activation” value is 6.52% (inactive).

With `O=S1(=O)N=C(Oc2cccc(Cl)c2)c2ccccc21`, the “activity change, positive = activation” value was -11.2% (inactive).

Turning to `CCNc1cccc(S(=O)(=O)N2CCCN(S(=O)(=O)c3ccc4c(c3)OCCO4)CC2)c1`, the “activity change, positive = activation” value is 25.5% (inactive).

For the molecule `Cc1ccc(NS(=O)(=O)c2ccc3c(c2)CCC(=O)N3)cc1Cl`, the “activity change, positive = activation” value was 8.73% (inactive).

Turning to `Cc1ccc(Nc2c(-c3ccsc3)nc3cccc(C)n23)cc1`, the “activity change, positive = activation” value was -2.82% (inactive).

In the case of `COc1ccccc1N1C(=O)c2ccccc2C1=O`, the “activity change, positive = activation” value is 7.74% (inactive).

Regarding `COc1cc(N2C(=O)c3ccccc3C2=O)c2ncccc2c1`, the “activity change, positive = activation” value was 4.29% (inactive).

`CC(=O)Nc1ccc(S(=O)(=O)Nc2ccc(C)c(C)c2)cc1`: the “activity change, positive = activation” value is 10% (inactive).

Regarding `Cc1ccc(NS(=O)(=O)c2cc3c(cc2N(C)C)CCC(=O)N3)cc1C`, the “activity change, positive = activation” value was 14.3% (inactive).

On to `CC(=O)N1c2ccc(S(=O)(=O)Nc3ccc(C)c(C)c3)cc2CC1C` (configuration not stated), for which the “activity change, positive = activation” value is 29.6% (inactive).

Take `Cc1ccc(Nc2c(-c3ccc(C)o3)nc3ccccn23)cc1`: the “activity change, positive = activation” value is 0.661% (inactive).

As for `O=C1CCc2cc(S(=O)(=O)Nc3ccccc3F)ccc2N1`, the “activity change, positive = activation” value is -10.2% (inactive).

As to `Cc1ccc2nc(-c3ccc(C)o3)c(Nc3ccc(Cl)cc3)n2c1`, the “activity change, positive = activation” value was -16.2% (inactive).

In the case of `O=C1c2ccccc2C(=O)N1c1nccs1`, the “activity change, positive = activation” value was 6.46% (inactive).

For `Cc1ccc(NS(=O)(=O)c2ccc3ccccc3c2)cc1C`, the “activity change, positive = activation” value was 5.46% (inactive).

`O=C1c2ccccc2C(=O)N1Cc1ccccc1`: the “activity change, positive = activation” value was 3.62% (inactive).

`Cc1ccc(-c2nc3ccccn3c2Nc2ccc(F)cc2)o1`: the “activity change, positive = activation” value is 2.86% (inactive).

As to `COc1ccccc1NS(=O)(=O)c1ccc2c(c1)CCC(=O)N2`, the “activity change, positive = activation” value was -0.682% (inactive).

On to `Cc1ccc(NS(=O)(=O)c2ccc3c(c2)oc(=O)n3C)cc1C`, for which the “activity change, positive = activation” value was 8.8% (inactive).

As for `Cc1ccc(NS(=O)(=O)c2cc3c(cc2N(C)C)NC(=O)CC3)cc1C`, the “activity change, positive = activation” value is 8% (inactive).

On to `Cc1ccc(N[S+](=O)([O-])c2cc3c(cc2CCc2ccccc2)NC(=O)CO3)cc1C`, for which the “activity change, positive = activation” value is 1.58% (inactive).

In the case of `Cc1ccc(-c2nc3ccccn3c2Nc2ccccc2C)o1`, the “activity change, positive = activation” value is 3.52% (inactive).

Regarding `Cc1ccc(NS(=O)(=O)c2ccc(Cl)cc2)cc1C`, the “activity change, positive = activation” value was 10.6% (inactive).

Turning to `Cc1ccc(NS(=O)(=O)c2ccc3c(c2)N(C)CCO3)cc1C`, the “activity change, positive = activation” value was 8.48% (inactive).
